Reference: the OligoGym collection

The sequences below were run against FBXO43 (assay: pooled miR-30 sensor sort-seq; sequence = guide strand). Settings: shRNA.

Sequence	sensor-assay potency score (higher = more potent)
TTATCTATATTATCAAAGCTAC	-0.969
TTGAACAACAATTTCACGCCAA	0.6
TTTATCTTGAACAACAATTTCA	-0.614
TTCATGTCCACTATTTTCCTGT	0.372
TTCTTGAAAAGAACCCTCCTGG	0.0426
TTTGACTGCATGAAGTCACTTC	0.521

The sequences below were run against FBXO8 in the same assay as above. Settings: shRNA.

Sequence	sensor-assay potency score (higher = more potent)
TTAGTCTGAAGTAAAAACTGAA	-0.599
TAGCACAGTACATAGACAGCAT	0.733
TTGCTCACTGTAGCCTTCTTGT	-1.19
TAGGACAAGATGGTAAAGCTTA	-0.15
TTCCTTTGGCGAATCATCCAGG	-0.484
TTCATCATTCGCAAGGTCCTGC	0.558
TTTATCATTCGTTAACAGCTGT	0.355
TTGCTCGCAGCCATTCTCCTGC	-0.359
TTCATCAAGATAGATTCTCAGT	-0.522
TTGTACAGAAGATAAACTTTGC	-0.385
TCATCCAAGACATCTCTCCTTT	0.239

These sequences were tested against FBXW9 in the same assay as above. Settings: shRNA.

Sequence	sensor-assay potency score (higher = more potent)
TCGTAGATGGTCACCTTCTTGT	-0.618
TAAGGTCTTGATCAGAACCTGG	-0.161
TCGCTTAGTGCCTAAGGTCTTG	-0.92
TTGACGTTGCGATCTCGGGAGC	-1.12
TTCGCTCTCAACTGAGAGCGGG	-0.823
TCGCTCTCAACTGAGAGCGGGG	-1.29
TACTATTTCGCTTAGTGCCTAA	-0.65
TATCTCGCCGAACTGCTGCCCA	-0.658
TTCTTCTCTTCCACCACTGGGT	-0.376
TAGATGGTCACCTTCTTGTCAT	-0.453
TTCACTGTGCTGTCCCAGGAGC	-1.05
TTCTCTTCCACCACTGGGTAGG	-0.729

What follows are sequences tested against FCF1 in the same assay as above. Settings: shRNA.

Sequence	sensor-assay potency score (higher = more potent)
TTTTAGGTTTTAATCTATCCTT	-0.595
TTAGGTTTTAATCTATCCTTTT	-0.692
TCTGAGACTAAGCATTCGCTTC	-1.06
TTCATGGTCGCATACTTCCTTG	-1.25
TTCCTTTGTGTGTACATGGTAA	-0.531
TGTGTGTACATGGTAATCGTTC	-0.765
TTTTAATCTATCCTTTTCTTTA	-1.02
TTTAGGTTTTAATCTATCCTTT	-0.181
TTATGCTGAGTTACTCTCTGTA	0.221
TTCAGCCATTACACAATCGGTT	-0.926
TTATATTGGAAAAATAAGCAGG	-0.37
